PAFAH1B2 inh – blocks human PAF acetylhydrolase 1b catalytic subunit 2; recombinant PAFAH1B2, FP-rhodamine activity probe, fluorescence polarization; inhibition, % at 3.39 µM; P68402; 340,000 compounds, 1.2% hits;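 active = inhibition above the mean of all tested compounds plus 3 SD, cut at about 24% in these data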
PAFAH2 FP inh – PAFAH2 (human) inhibition | recombinant PAFAH2, FP-rhodamine activity probe, fluorescence polarization | Q99487 | 340,000 compounds, 0.99% hits | inhibition, % at 3.39 µM | AID 492956;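 active = inhibition above the mean over all tested compounds plus 3 SD, cut at about 30% in these data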;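 also: inhibitors block probe labeling of enzyme so polarization drops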
PP5 primary – blocks human protein phosphatase 5 activity. P53041. purified PP5c, OMFP substrate fluorescence. inhibition, % at 6.7 µM. 320,000 compounds, 0.18% hits. AID 1987;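 active = inhibition above the campaign's mean inhibition across all tested compounds plus 3 SD, cut at about 9.5% in these data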
Target sequence (P53041 whole entry, looked up): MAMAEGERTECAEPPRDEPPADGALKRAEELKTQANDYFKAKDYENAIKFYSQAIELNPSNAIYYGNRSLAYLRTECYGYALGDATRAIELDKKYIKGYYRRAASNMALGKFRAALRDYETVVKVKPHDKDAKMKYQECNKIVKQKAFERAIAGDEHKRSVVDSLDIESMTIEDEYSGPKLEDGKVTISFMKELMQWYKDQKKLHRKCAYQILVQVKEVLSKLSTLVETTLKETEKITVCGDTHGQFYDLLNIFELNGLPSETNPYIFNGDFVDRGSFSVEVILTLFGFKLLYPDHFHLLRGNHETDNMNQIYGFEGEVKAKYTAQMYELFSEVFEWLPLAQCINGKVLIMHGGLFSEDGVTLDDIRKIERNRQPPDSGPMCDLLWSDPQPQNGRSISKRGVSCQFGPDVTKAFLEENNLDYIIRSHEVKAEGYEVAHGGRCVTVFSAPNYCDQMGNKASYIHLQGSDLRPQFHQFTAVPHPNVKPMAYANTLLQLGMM
PAFAH1B3 FP inh – blocks human PAF acetylhydrolase 1B catalytic subunit 3. inhibition, % at 3.39 µM. recombinant PAFAH1B3, FP-rhodamine probe, fluorescence polarization. AID 492972. 340,000 compounds, 0.28% hits;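 active = inhibition above the screen-wide average of all tested compounds plus 3 SD, cut at about 25% in these data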
pPAFAH inh – inhibitors of human plasma PAF acetylhydrolase (pPAFAH) | Q13093 | recombinant pPAFAH, FP-rhodamine probe fluorescence polarization | inhibition, % at 3.39 µM | 330,000 compounds, 1.5% hits | AID 463082;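 active = inhibition above the mean inhibition across the screen plus 3 SD, cut at about 25% in these data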;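 also: inhibitors block binding of the rhodamine activity-based probe so polarization drops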
CTSL1 counter – cathepsin L1 inhibition, PFM18AAP counter-screen. recombinant F. hepatica cathepsin L1, Z-Leu-Arg-MCA fluorescence. inhibition, % at 5.96 µM. 300,000 compounds, 0.49% hits;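 active = inhibition above the mean of all tested compounds plus 3 SD, set per screening campaign, cut at about 17% in these data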
PAFAH2 FP conf – confirmation of human PAFAH2 inhibitors | recombinant PAFAH2, FP-rhodamine activity probe, fluorescence polarization | 2,300 compounds, 65% hits | AID 493030 | inhibition, % at 3.39 µM | shares compounds with PAFAH2 FP inh;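 active = mean inhibition over three repeats above a set limit taken from the earlier primary screen, cut at about 30% in these data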;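 also: inhibitor blocks binding of rhodamine activity probe so polarization falls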
Large screens that a line does not name were inactive (follow-up assays come after a bar, where shown). Hits are enriched below; roughly 3% of the tested compounds scored in any of these assays.

COc1cc(/C=N/n2c(COc3ccccc3)n[nH]c2=S)cc(Br)c1O	PAFAH2 FP inh 52 | PAFAH2 FP conf 38
O=C(COC(=O)c1cc(S(=O)(=O)N2CCCC2)ccc1O)Nc1ccc(S(=O)(=O)N2CCOCC2)cc1	none
O=C(NC(NC(=S)Nc1ccc(Cl)cc1Cl)C(Cl)(Cl)Cl)c1cccc([N+](=O)[O-])c1 (configuration not stated)	none
Cc1ccc(/C=C/C(=O)OCC(=O)NCc2cccs2)o1	PAFAH2 FP inh 68.1 (no result: PP5 primary, CTSL1 counter) | PAFAH2 FP conf 53.3
Cc1cc(C)cc(SCc2noc(C(=O)NCC3CCCO3)c2C(=O)O)c1 (configuration not stated)	PAFAH2 FP inh 36 | PAFAH2 FP conf inactive
COc1ccc(S(=O)(=O)N2CCOCC2)cc1NC(=O)Cc1ccccc1Cl	PAFAH2 FP inh 60 | PAFAH2 FP conf 55
Cc1cc(C)cc(C(=O)OCC(=O)NC2CCCC2)c1	PAFAH2 FP inh 43 | PAFAH2 FP conf inactive
CCOc1ccccc1NC(=O)COC(=O)c1c(CC)noc1C	none (no result: PP5 primary, pPAFAH inh, CTSL1 counter)
CCc1ccc(/C=C2\Oc3c(ccc(O)c3CN3CCN(C)CC3)C2=O)cc1	PAFAH2 FP inh 58 | PAFAH2 FP conf 53
COc1cccc(NC(=O)COC(=O)c2ccc3c(c2)OCO3)c1	PAFAH2 FP inh 83 (no result: PP5 primary, pPAFAH inh, CTSL1 counter) | PAFAH2 FP conf 73
CCC(=O)OCC(=O)Nc1ccc2c(c1)OCO2	none
CCN(CC)S(=O)(=O)c1ccc2c(c1)nc(CCC(=O)OCC(=O)Nc1cc(Cl)cc(Cl)c1)n2C	PAFAH2 FP inh 73 | PAFAH2 FP conf 84
COc1ccc(C(=O)O/N=C(/c2ccccc2)c2ccncc2)cc1	PAFAH2 FP inh 78 | PAFAH2 FP conf 71
CC1CC1C(=O)OCC(=O)NCc1ccc(Cl)cc1 (configuration not stated)	PAFAH2 FP inh 46 | PAFAH2 FP conf inactive
CCc1ccc(OCC(=O)NNCC(=O)Nc2ccc(OC)cc2)cc1	none (no result: PP5 primary, pPAFAH inh, CTSL1 counter)
O=c1oc(-c2cc3ccccc3o2)nc2sc3c(c12)CCCC3	PAFAH2 FP inh 69 | PAFAH2 FP conf 68
CN(C)S(=O)(=O)c1ccc(Cl)c(NC(=O)COC(=O)/C=C/c2ccco2)c1	PAFAH2 FP inh 46 | PAFAH2 FP conf 47
CCN(CC)CCCNC(=O)C1CCN(C(=O)c2oc3cc4sc(N(C)C)nc4cc3c2C)CC1	none
COc1ccc(Nc2ncnc3c2cnn3-c2ccccc2)cc1OC	none
CCC(=O)Nc1ccc(C(=O)OCC(=O)c2cccs2)cc1	PAFAH2 FP inh 34 | PAFAH2 FP conf 32
Cc1cc(S(=O)(=O)N2CCOCC2)ccc1OCC(=O)NCc1ccccn1	none
O=C(NCCCNC(=O)c1cccnc1)c1ccc(Cl)cc1	none
N#C/C(=C\c1ccc(OCc2cccc(C(=O)O)c2)cc1)C(=O)NCc1ccco1	PAFAH2 FP inh 37 | PAFAH2 FP conf inactive
CC1=NN(c2ccc(C)cc2)C(=O)/C1=C\C=C\c1ccccc1	none
CCN1C(=O)[C@@H]2Cc3c([nH]c4ccccc34)C(c3ccc(OC)cc3)N2C1=S (some centres not stated)	none
Cc1ccc(NC(=O)COC(=O)C2CC2)cc1Cl	PAFAH2 FP inh 79 (no result: CTSL1 counter) | PAFAH2 FP conf 69
COc1ccc(S(=O)(=O)N2CCN(C(=O)c3cc(C)nc4ccccc34)CC2)cc1OC	none (no result: PP5 primary, CTSL1 counter)
O=C(CSc1nccn1-c1ccccc1)N1CCc2ccccc21	none
O=C(COC(=O)c1ccc2c(c1)OCCO2)NC1CCCCC1	PAFAH2 FP inh 87 (no result: CTSL1 counter) | PAFAH2 FP conf 77
Cn1nc(-c2ccc(N3CCN(CCO)CC3)c([N+](=O)[O-])c2)c2ccccc2c1=O	none
O=C(COC(=O)c1ccc2ncsc2c1)Nc1ncc(Cl)cc1Cl	PAFAH2 FP inh 31 | PAFAH2 FP conf inactive
COC(=O)c1ccc(/C(O)=C(\C#N)c2nc3ccccc3s2)cc1	none
COc1ccc(C2CC(=O)N3CN(c4ccc(C)c(Cl)c4)CSC3=C2C#N)cc1 (configuration not stated)	none
Cc1ccc(C(=O)OCC(=O)Nc2ccccc2)cc1NC(=O)c1ccco1	PAFAH2 FP inh 81.5 | PAFAH2 FP conf 81.2
O=S(=O)(c1ccc2c(c1)CCCN2)N1CCCC1	none (no result: CTSL1 counter)
